An excerpt weighted towards active compounds, which were near 11% of everything screened.
CBFb RUNX1 block – inhibitors of human CBF-beta and RUNX1 interaction | AlphaScreen CBFb-His/RUNX1-biotin binding, biochemical | Potency, µM (titrated, usually from 59.8 µM), most hits filed as inhibitors | 230,000 tested, under 10 active | Q01196+Q13951
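His-tagged CBF-beta and biotinylated RUNX1 (30 nM each) were premixed 20 min at room temperature, exposed to compound for 15 min, then given nickel-chelate and streptavidin AlphaScreen beads (50 ng each). After 90 min, AlphaScreen signal was read.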
ALDH1A1 inh – blocks purified human ALDH1A1 activity; Potency, µM (highest dose often 75.3 µM), usual class: inhibitors; hit rate 7.3% among 220,000; AID 1030; Purified ALDH1A1, NADH fluorescence, propionaldehyde substrate; P00352; active means well fitted inhibition curve with a large enough effect, not every such curve was filed as active; inconclusive means small, poorly fitted or top-dose-only effect, or another doubt; inactive means no such curve, though single readings can be large or run the other way
Target sequence (P00352 whole entry, looked up): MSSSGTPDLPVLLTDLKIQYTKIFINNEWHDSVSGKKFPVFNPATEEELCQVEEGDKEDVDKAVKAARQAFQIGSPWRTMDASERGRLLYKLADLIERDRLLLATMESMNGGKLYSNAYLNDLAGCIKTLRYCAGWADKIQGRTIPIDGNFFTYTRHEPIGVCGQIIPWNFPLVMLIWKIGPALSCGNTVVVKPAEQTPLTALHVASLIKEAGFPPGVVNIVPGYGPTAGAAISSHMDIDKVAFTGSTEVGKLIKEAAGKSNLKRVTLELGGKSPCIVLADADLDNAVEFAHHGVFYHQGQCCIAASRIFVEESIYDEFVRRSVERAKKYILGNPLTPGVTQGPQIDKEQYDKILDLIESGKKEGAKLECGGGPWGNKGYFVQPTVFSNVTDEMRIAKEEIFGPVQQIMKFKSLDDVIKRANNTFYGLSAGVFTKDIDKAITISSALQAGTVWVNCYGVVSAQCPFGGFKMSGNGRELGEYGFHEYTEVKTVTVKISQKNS
HTT aggregate – reduces HttQ103-GFP aggregates in PC12 cells | PC12 HttQ103-GFP aggregates, Acumen cytometry, 40 h | Potency, µM (series often up to 46.1 µM), usual class: inhibitors | hit rate 1.1% among 220,000; further: nearly all actives have a fitted effect of over 60% in size
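Ecdysone-promoter PC12 model expressing HTT exon 1 Q103 fused to GFP, induced by tebufenozide at 100 nM final. Compounds titrated; aggregates sized 1–25 µm scored on a 488 nm laser cytometer.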
PNC inhibitor – blocks assembly of the perinucleolar compartment; hit rate 3.1% among 140,000; activity change (PNC), negative = inhibition, % at 10 µM; PC3M PTB-GFP, PNC prevalence imaging, 16 h; stronger effect = lower value; AID 2417;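 active means readout at or below -70, meaning at least 70% loss of cells showing the perinucleolar compartment, a nuclear body marking cancer cells; inconclusive means readout between -30 and a set limit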
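Compounds are pinned in duplicate onto adhered PC3M cells stably expressing GFP-tagged PTB and incubated 16 h at 37 C. Cells are then fixed, nuclei stained with Hoechst, and PNC-positive cells counted.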
HTT ATP protect – protects HTT-Q103 PC12 cells, measured by ATP; PC12 HTT-Q103 induced, cytoprotection, ATP luminescence, 40 h; Potency, µM (series often up to 56.4 µM), hits mostly activators; hit rate 0.14% among 230,000; AID 1471; further: nearly all actives have a fitted effect of over 45% in size
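Stable PC12 Q103-GFP cells in serum-supplemented, phenol red-free DMEM; induction by tebufenozide at 100 nM final; compound dose series; cell viability quantified luminescently from ATP.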
HPGD inh – inhibitors of human 15-hydroxyprostaglandin dehydrogenase (HPGD); hit rate 4.3% among 150,000; Potency, µM, usual class: inhibitors; purified HPGD, NADH fluorescence kinetic, PGE2 substrate; P15428; AID 894; active means well fitted inhibition curve with a large enough effect, not every such curve was filed as active; inconclusive means small, poorly fitted or top-dose-only effect, or another doubt; inactive means no such curve, though single readings can be large or run the other way
Target sequence (P15428 whole entry, looked up): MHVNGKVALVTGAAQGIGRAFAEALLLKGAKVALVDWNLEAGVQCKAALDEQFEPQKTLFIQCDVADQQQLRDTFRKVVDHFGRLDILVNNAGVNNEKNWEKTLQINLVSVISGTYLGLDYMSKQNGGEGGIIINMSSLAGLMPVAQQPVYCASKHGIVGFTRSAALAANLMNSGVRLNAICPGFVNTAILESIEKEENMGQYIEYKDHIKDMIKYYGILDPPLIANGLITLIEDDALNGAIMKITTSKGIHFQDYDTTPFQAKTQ
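NADH formation kinetics: reaction with 30 uM PGE2 and 1 mM NAD+ (final), 20 nM enzyme, Tris-HCl pH 8 with Tween 20, after 15 min compound preincubation at room temperature. Fluorescence change, last versus first of five reads.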
Numbers stand for hits; [ ] = dose if it differs, or a comment. Unless noted, the call rests on the fitted dose curve; in most records, active means well fitted curve in the direction sought with a large enough effect; inconclusive means small, poorly fitted or top-dose-only effect, or another doubt; inactive means no such curve, though single readings can be large; an effect the other way counts as inactive or inconclusive.

For CC(=O)OC[C@@H]1O[C@H](CCO/N=C(\C)CCN2CCc3nc(-c4ccccc4)c(-c4ccccc4)cc3C2)C=C[C@@H]1OC(C)=O the results were CBFb RUNX1 block inactive[13.1 µM], ALDH1A1 inh inactive[13.5 µM] and HTT ATP protect inactive[10 µM].
For Cc1ccc(C(C)(C)c2ccc(C)cc2)cc1 the results were HTT aggregate inactive and HTT ATP protect inactive.
Screening O=C1CCC(=O)N1OCCCOc1ccc(Br)cc1Cl returned CBFb RUNX1 block inconclusive, ALDH1A1 inh inactive, HTT aggregate inactive, PNC inhibitor inactive, HTT ATP protect inactive[10 µM] and HPGD inh 18µM.
For Cc1cc(C)cc(NS(=O)(=O)c2ccc(NC(=S)NC(=O)c3ccc(Br)o3)cc2)c1 the results were CBFb RUNX1 block inactive, ALDH1A1 inh 14µM, HTT aggregate inconclusive, PNC inhibitor inconclusive, HTT ATP protect inactive and HPGD inh inactive.
Screening COCCn1cc(C(=O)NCCCN2CCC(C)CC2)c2c3ccccc3n(C)c2c1=O returned CBFb RUNX1 block inactive, ALDH1A1 inh inconclusive, HTT aggregate inactive, PNC inhibitor inactive, HTT ATP protect inactive[10 µM] and HPGD inh inconclusive.
Nc1ncnc2[nH]c(=O)[nH]c12 was read as ALDH1A1 inh inactive and HPGD inh inactive.
For CC(C)(C)Cn1c(=O)[nH]c(=O)c2cc([N+](=O)[O-])cnc21 the results were CBFb RUNX1 block inactive, ALDH1A1 inh inactive, HTT aggregate inactive, PNC inhibitor -113.8 and HPGD inh inactive.
`Cc1nnc(SCC(=O)NCCN2C(=O)CSC2=O)n1-c1ccccc1` gave CBFb RUNX1 block inactive, ALDH1A1 inh inactive, HTT aggregate inactive and HTT ATP protect inactive.
For CC(C)c1ccc(NC(=O)CCCN2C(=S)NC(C)(C)CC2C)cc1 (configuration not stated) the results were CBFb RUNX1 block inactive, ALDH1A1 inh 5.01µM, HTT aggregate inactive and HTT ATP protect inactive.
S=c1[nH]nc(CSCc2ccccc2Cl)n1-c1ccccc1 was read as CBFb RUNX1 block inactive, ALDH1A1 inh 4.5µM, HTT aggregate inactive, PNC inhibitor inactive, HTT ATP protect inactive and HPGD inh inconclusive.
For O=C(Nc1cc(C(=O)N2CCOCC2)ccc1N1CCCC1)c1cccs1 the results were CBFb RUNX1 block inactive, ALDH1A1 inh inactive, HTT aggregate inactive, PNC inhibitor inactive, HTT ATP protect inactive and HPGD inh inactive.
Screening COc1ccc(-c2n[nH]c(=S)n2-c2cc(OC)ccc2OC)cc1 returned CBFb RUNX1 block inactive, HTT aggregate inactive[9.22 µM] and HTT ATP protect inactive[10 µM].
C=CCc1cccc(/C=C/c2cc(=O)c3ccccc3[nH]2)c1O was read as CBFb RUNX1 block inactive, ALDH1A1 inh inactive, HTT aggregate 3.2µM, PNC inhibitor inconclusive, HTT ATP protect inactive[10 µM] and HPGD inh inactive.
`O=C(CCCCCN1C(=O)c2ccccc2C1=O)Nc1ccc2c(c1)OCCO2` gave CBFb RUNX1 block inactive, ALDH1A1 inh 28.2µM, HTT aggregate inactive, PNC inhibitor inactive, HTT ATP protect inactive and HPGD inh inactive.
`Cc1ccccc1OCCCN1C(=O)C(=O)c2cccc(C)c21` gave CBFb RUNX1 block inactive, ALDH1A1 inh 0.11µM, HTT aggregate inactive, PNC inhibitor inactive, HTT ATP protect inactive[10 µM] and HPGD inh inconclusive.
CCOc1ccccc1C(=O)Nc1ccc(-n2nncc2C(C)(C)C)cc1 was read as CBFb RUNX1 block inactive, ALDH1A1 inh inactive, HTT aggregate inactive and HTT ATP protect inactive.
For CC(=O)Nc1ccc(SCC(=O)c2cc(C)n(-c3ccccc3)c2C)cc1 the results were CBFb RUNX1 block inactive, ALDH1A1 inh inactive, HTT aggregate inactive, PNC inhibitor inactive, HTT ATP protect inactive[10 µM] and HPGD inh inactive.
For CC(NC(=O)Cn1ccsc1=N)C12CC3CC(CC(C3)C1)C2 (configuration not stated) the results were CBFb RUNX1 block inactive, ALDH1A1 inh inactive, HTT aggregate inactive, PNC inhibitor inactive, HTT ATP protect inactive and HPGD inh inactive.
COc1ccc(/C=C2\CCCC3C2=NC(=S)NC3c2ccc(OC)cc2)cc1 (configuration not stated) was read as CBFb RUNX1 block inconclusive, ALDH1A1 inh 8.91µM, HTT aggregate inactive, PNC inhibitor inactive, HTT ATP protect inactive[10 µM] and HPGD inh inconclusive.
O=C(CCC1N=C2c3ccccc3N=C(SCC(=O)NCc3ccco3)N2C1=O)NCc1ccco1 (configuration not stated) was read as CBFb RUNX1 block inactive, ALDH1A1 inh inconclusive, HTT aggregate inactive and HTT ATP protect inactive.
Screening Cc1scc(-c2n[nH]c(=S)n2Cc2ccccc2)c1C returned CBFb RUNX1 block inactive, ALDH1A1 inh inactive, HTT aggregate inactive, PNC inhibitor inactive and HPGD inh inconclusive.
COc1ccc(OC)c(NC(=S)NCc2ccc(S(N)(=O)=O)cc2)c1 was read as CBFb RUNX1 block inactive, ALDH1A1 inh inconclusive, HTT aggregate inactive[9.22 µM] and HTT ATP protect inactive[10 µM].
O=C(Cc1cccs1)N1CCCC(c2nc3c(nnn3Cc3cccc(Cl)c3)c(=O)[nH]2)C1 (configuration not stated) was read as CBFb RUNX1 block inactive, ALDH1A1 inh inactive, HTT aggregate inactive, PNC inhibitor inactive, HTT ATP protect inactive and HPGD inh 6.3µM.
`Cc1ccc(C(=O)CCNc2ccccc2)o1` gave CBFb RUNX1 block inactive, ALDH1A1 inh 15.8µM, HTT aggregate inactive, PNC inhibitor inactive, HTT ATP protect inactive[0.074 µM] and HPGD inh inactive.
`COc1ccc(CCNC(=O)C2CCC(CNS(=O)(=O)c3ccccc3)CC2)cc1OC` (configuration not stated) gave CBFb RUNX1 block inactive, ALDH1A1 inh 0.631µM and HTT aggregate inactive.
Screening CN(C)CCC(=O)c1cccc(Br)c1 returned CBFb RUNX1 block inactive, ALDH1A1 inh 0.04µM, HTT aggregate inactive[9.22 µM] and HTT ATP protect inactive.
C[N+](C)(C)[C@H](Cc1c[nH]c(=S)[nH]1)C(=O)O was read as ALDH1A1 inh inactive[13.5 µM], HTT ATP protect inactive[10 µM] and HPGD inh inactive.
Screening CC(=O)Nc1ccc(NC(=O)C2CCCN2/C=C/C(=O)C(F)(F)F)cc1 (configuration not stated) returned CBFb RUNX1 block inactive, ALDH1A1 inh inactive, HTT aggregate inactive and HTT ATP protect inactive.
COc1cccc(-c2nn3c(-c4ccco4)nnc3s2)c1 was read as CBFb RUNX1 block inactive, ALDH1A1 inh 3.5µM, HTT aggregate inactive, PNC inhibitor inactive, HTT ATP protect inactive and HPGD inh inconclusive.

Compound activity as filed in PubChem BioAssay.
